Data published in PubChem BioAssay AID2514 (National Center for Advancing Translational Sciences (NCATS), 2010).
Several values for one entry are separate records, joined by “and”; a condition that tells them apart may be missing. Identical values can stand only once. Records with an inconclusive call do not appear. Activity calls are given as the source filed them. Calls come from the whole dose curve; as a rule, active = well fitted activation curve with a large enough effect; inconclusive = small, poorly fitted or top-dose-only effect; inactive = no such curve, though single readings can be large or run the other way.

Assay: Confirmation Concentration-Response Assay for Enhancers of SMN2 Splice Variant Expression for Probe SAR
Conditions: HEK293 SMN2 exon7 splicing luciferase reporter, luminescence; series mostly up to 46.1 µM
Source text: NIH Chemical Genomics Center [NCGC] NIH Molecular Libraries Probe Production centers Network [MLPCN] MLPCN Grant: R03 MH084179-01 Assay Submitter (PI): Elliot Androphy NCGC Assay Overview: Spinal muscular atrophy (SMA) is caused by insufficient levels of the survival motor neuron protein SMN. The SMN locus on chromosome 5q13 contains two inverted copies of SMN called SMN1 and SMN2 which are 99% identical at the amino acid level. SMN1 is a fully functional protein and SMN2 skips exon 7 90% of the time. Skipping of exon 7 produces non-functional protein product. 10% of the SMN2 protein includes exon 7 and is fully functional. In the SMA disease state, mutations in the SMN1 locus are the cause of the disease state. Because only 10% of SMN2 is of the fully functional form, it is not sufficient to overcome the deficiency produced by the loss of the SMN1 product. A therapy that either increase the amount of SMN2 product made or to increase the inclusion of exon 7 has been proposed for the treatment of SMA. We have designed an assay to identify small molecules that can increase the amount of functional SMN2 product by appending a luciferase reporter gene after the native SMN2 gene, such that inclusion of exon 7 in the expressed product places the luciferase sequence in frame, thus generating functional luciferase enzyme.
NCGC Assay Protocol Summary: This screen utilizes a luciferase reporter gene assay, combining the promoter with the major portion of the native SMN2 cDNA (exons 1 -7, intron 8 , exon 8 fused to luciferase) stably expressed in HEK293 cells. Compounds that increase luciferase signal presumably enhance expression of the functional SMN2 splice variant. Passaging media contained DMEM w/ glutamax (+phenol red) 10% FCS, 1x pen/strep, 200 ug/ml hygro, 1x sodium pyruvate. Assay media contained DMEM w/ glutamax (-phenol red) 10% FCS, 1x pen strep, 1x pyruvate Sequence, Parameter, Value, Description (1) Cells, 5 uL, 2000 cells/well, 1536 TC treated White solid bottom plate (2) Time, 10-12 hours, 37C 5% CO2 (3) Compound, 23 nl, MLSMR Library (4) Control Compound, 23 nL, Sodium butyrate st 4.5mM (final) conc (5) Time, 30-36 hours, 37C 5% CO2 (6) Reagent, 3 ul, One Glo (TM) from Promega (7) Time, 5-15 minutes, Room temp (8) Detector, Viewlux: luminescent read, 60 second integration, high speed 2x binning Keywords: Spinal muscular atrophy, SMA, SMN2, high throughput screening, MLSMR, MLPCN, NIH Roadmap, qHTS and NCGC
For `CS(=O)(=O)c1cccc(-c2csc(N3CCC(C(N)=O)CC3)n2)c1`, the Potency was “inactive”.
In the case of `NC(=O)C1CCN(c2nc(-c3ccccc3-c3ccccc3)cs2)CC1`, the Potency is reported as “inactive”.
In the case of `Cc1ccc(-c2csc(N3CCC(C(N)=O)CC3)n2)cc1`, the Potency is reported as 0.772 µM (active).
For `CC(=O)c1ccc(-c2csc(N3CCC(C(N)=O)CC3)n2)cc1`, the Potency was 7.72 µM (active).
In the case of `NC(=O)C1CCN(c2nc(-c3cccc(N)c3)cs2)CC1`, the Potency is reported as “inactive”.
In the case of `NC(=O)C1CCN(c2nc(-c3ccccc3Br)cs2)CC1`, the Potency is reported as “inactive”.
For `COc1ccc(-c2csc(N3CCC(C(N)=O)CC3)n2)cc1`, the Potency was 4.34 µM (active).
In the case of `CN(C)c1ccccc1-c1csc(N2CCC(C(N)=O)CC2)n1`, the Potency is reported as “inactive”.
With `NC(=O)C1CCN(c2nc(-c3ccc(F)cc3)cs2)CC1` the Potency was 3.45 µM (active).
For `NC(=O)C1CCN(c2nc(-c3cccnc3)cs2)CC1`, the Potency was “inactive”.
With `NC(=O)C1CCN(c2nc(-c3ccc4ccccc4c3)cs2)CC1` the Potency was 4.87 µM (active).
For `CS(=O)(=O)c1ccccc1-c1csc(N2CCC(C(N)=O)CC2)n1`, the Potency was “inactive”.
With `NC(=O)C1CCN(c2nc(-c3ccc(Br)cc3)cs2)CC1` the Potency was 708 nM (active) and 772 nM (active).
For `CN(C)c1cccc(-c2csc(N3CCC(C(N)=O)CC3)n2)c1`, the Potency was 0.688 µM (active).
For `NC(=O)C1CCN(c2nc(-c3ccccc3C(F)(F)F)cs2)CC1`, the Potency was “inactive”.
With `Cc1noc(C)c1-c1csc(N2CCC(C(N)=O)CC2)n1` the Potency was “inactive”.
For `CC(=O)c1cccc(-c2csc(N3CCC(C(N)=O)CC3)n2)c1`, the Potency was 3.87 µM (active).
For `NC(=O)C1CCN(c2nc(-c3ccccc3F)cs2)CC1`, the Potency was 1.37 µM (active).
With `NC(=O)C1CCN(c2nc(-c3ccc4c(c3)OCCO4)cs2)CC1` the Potency was 0.688 µM (active).
With `NC(=O)C1CCN(c2nc(-c3cc4ccccc4o3)cs2)CC1` the Potency was 8.67 µM (active).
For `Cn1ccc2cc(-c3csc(N4CCC(C(N)=O)CC4)n3)ccc21`, the Potency was 4.34 µM (active).
With `NC(=O)C1CCN(c2nc(-c3cccs3)cs2)CC1` the Potency was 7.72 µM (active).
With `NC(=O)C1CCN(c2nc(-c3ccc4occc(=O)c4c3)cs2)CC1` the Potency was 7.72 µM (active).
